Test results: the supplement of paper PMC12645437, “Orthogonal IMiD-Degron Pairs Induce Selective Protein Degradation in Cells” (ACS Chemical Biology, 2025)
In all, about 8,300 sequences were measured (“log2 fold change of degron read counts, EGFP-low vs EGFP+ sorted cells (limma voom), compound-induced degradation”: median about -1.1, highest 2% from about 3.2 on). The full list was thinned out, with the highest values kept by preference.

T1: CRBN, Q96SW2
T1 chain: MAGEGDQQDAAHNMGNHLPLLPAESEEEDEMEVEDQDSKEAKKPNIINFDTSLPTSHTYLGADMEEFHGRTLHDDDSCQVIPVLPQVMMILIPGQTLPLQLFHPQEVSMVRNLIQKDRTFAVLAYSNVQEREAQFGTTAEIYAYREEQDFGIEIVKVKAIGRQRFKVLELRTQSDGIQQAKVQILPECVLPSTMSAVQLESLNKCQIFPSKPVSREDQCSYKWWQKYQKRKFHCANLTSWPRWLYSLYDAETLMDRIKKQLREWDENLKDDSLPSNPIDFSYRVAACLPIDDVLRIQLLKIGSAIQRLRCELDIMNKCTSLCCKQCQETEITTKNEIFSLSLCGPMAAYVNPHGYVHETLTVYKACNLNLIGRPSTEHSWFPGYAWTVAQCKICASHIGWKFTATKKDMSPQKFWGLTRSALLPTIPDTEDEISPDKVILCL

B1: 46F_47I_49E_50I_52G_53R_54A_55F_67L_, Q9UKT9 (peptide)
chain: FICEICGRAFTQKGNLLRHIKL
B2: 46F_47N_49P_50V_52G_53A_54H_55F_67L_, Q9UKT9 (peptide)
chain: FNCPVCGAHFTQKGNLLRHIKL
B3: 46F_47R_49E_50Q_52G_53A_54M_55F_67L_, Q9UKT9 (peptide)
chain: FRCEQCGAMFTQKGNLLRHIKL
B4: 46F_47N_49D_50Q_52G_53A_54A_55F_67L_, Q9UKT9 (peptide)
chain: FNCDQCGAAFTQKGNLLRHIKL
B5: 46L_47H_49E_50I_52G_53F_54H_55C_67L_, Q9UKT9 (peptide)
chain: LHCEICGFHCTQKGNLLRHIKL
B6: 46L_47C_49N_50Q_52G_53F_54E_55C_67L_, Q9UKT9 (peptide)
chain: LCCNQCGFECTQKGNLLRHIKL
B7: 46F_47M_49D_50V_52G_53A_54A_55F_67L_, Q9UKT9 (peptide)
chain: FMCDVCGAAFTQKGNLLRHIKL
B8: 46F_47C_49E_50V_52G_53A_54D_55F_67L_, Q9UKT9 (peptide)
chain: FCCEVCGADFTQKGNLLRHIKL
B9: 46L_47Q_49N_50Q_52G_53F_54C_55C_67L_, Q9UKT9 (peptide)
chain: LQCNQCGFCCTQKGNLLRHIKL
B10: 46F_47K_49N_50Q_52G_53H_54R_55F_67L_, Q9UKT9 (peptide)
chain: FKCNQCGHRFTQKGNLLRHIKL
B11: 46F_47H_49P_50V_52G_53A_54K_55F_67L_, Q9UKT9 (peptide)
chain: FHCPVCGAKFTQKGNLLRHIKL
B12: 46F_47N_49P_50V_52G_53A_54K_55F_67L_, Q9UKT9 (peptide)
chain: FNCPVCGAKFTQKGNLLRHIKL
B13: 46F_47M_49P_50V_52G_53A_54K_55F_67L_, Q9UKT9 (peptide)
chain: FMCPVCGAKFTQKGNLLRHIKL
B14: 46F_47F_49P_50V_52G_53A_54K_55F_67L_, Q9UKT9 (peptide)
chain: FFCPVCGAKFTQKGNLLRHIKL

Target: T1, CRBN, Q96SW2
Test: log2 fold change of degron read counts, EGFP-low vs EGFP+ sorted cells (limma voom), compound-induced degradation; higher = more compound-induced degradation of the degron-EGFP fusion; degrons are variants of IKZF1/3 zinc finger 2; compound dose not given here
Settings: Jurkat, 18 h
[1] = compound: compound 19 (5-tert-butyl-thalidomide)
[2] = compound: compound 22 (5-morpholino-thalidomide)
[3] = compound: compound 33 (diphenyl IMiD analogue)
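Further: pooled lentiviral library of zinc finger degron-EGFP fusions in mCherry-positive Jurkat cells, FACS-sorted after compound exposure, with degron abundance counted by next-generation sequencing.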

Row | Sequence | log2 fold change of degron read counts [1] | log2 fold change of degron read counts [2] | log2 fold change of degron read counts [3] | log2 fold change of degron read counts (compound: thalidomide)
1 | B1 | -2.83 | -1.59 | -1.38 | -0.306
2 | B2 | 2.14 | 0.242 | 0.245 | 0.138
3 | B3 | -2.73 | -3.44 | -1.59 | -1.56
4 | B4 | -1.89 | -2.81 | -2.8 | -2.92
5 | B5 | 1.32 | 1.17 | 1.52 | 1.23
6 | B6 | -2.68 | -2.78 | -2.7 | -2.45
7 | B7 | -0.0468 | 1.05 | 2.19 | -0.154
8 | B8 | -0.0408 | -0.873 | 0.0623 | -0.497
9 | B9 | -2.28 | -2.29 | -2.54 | -1.12
10 | B10 | -2.45 | -2.52 | -2.56 | -2.52
11 | B11 | 2.35 | 1.96 | 0.171 | 0.556
12 | B12 | 1.67 | 0.844 | -1.26 | 0.347
13 | B13 | -0.124 | -0.0797 | 0.661 | 0.797
14 | B14 | 2.79 | 2.64 | 0.946 | 0.56
